Each structure is given as a SMILES string. “And” between values parts separate entries of the source, which are not always exact repeats. Identical values can stand only once. Values without a mark were called inactive. The source made the active and inactive calls.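 Rule for the calls, unless noted: active = inhibition above the screen-wide mean plus 3 SD, about 51%; inactive = the rest.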

Broadly, the inhibition is the drop in the measured response relative to a control, in per cent.

Sequence of ATP-binding cassette sub-family B member 6 (Homo sapiens) (Q9NP58 whole entry, looked up): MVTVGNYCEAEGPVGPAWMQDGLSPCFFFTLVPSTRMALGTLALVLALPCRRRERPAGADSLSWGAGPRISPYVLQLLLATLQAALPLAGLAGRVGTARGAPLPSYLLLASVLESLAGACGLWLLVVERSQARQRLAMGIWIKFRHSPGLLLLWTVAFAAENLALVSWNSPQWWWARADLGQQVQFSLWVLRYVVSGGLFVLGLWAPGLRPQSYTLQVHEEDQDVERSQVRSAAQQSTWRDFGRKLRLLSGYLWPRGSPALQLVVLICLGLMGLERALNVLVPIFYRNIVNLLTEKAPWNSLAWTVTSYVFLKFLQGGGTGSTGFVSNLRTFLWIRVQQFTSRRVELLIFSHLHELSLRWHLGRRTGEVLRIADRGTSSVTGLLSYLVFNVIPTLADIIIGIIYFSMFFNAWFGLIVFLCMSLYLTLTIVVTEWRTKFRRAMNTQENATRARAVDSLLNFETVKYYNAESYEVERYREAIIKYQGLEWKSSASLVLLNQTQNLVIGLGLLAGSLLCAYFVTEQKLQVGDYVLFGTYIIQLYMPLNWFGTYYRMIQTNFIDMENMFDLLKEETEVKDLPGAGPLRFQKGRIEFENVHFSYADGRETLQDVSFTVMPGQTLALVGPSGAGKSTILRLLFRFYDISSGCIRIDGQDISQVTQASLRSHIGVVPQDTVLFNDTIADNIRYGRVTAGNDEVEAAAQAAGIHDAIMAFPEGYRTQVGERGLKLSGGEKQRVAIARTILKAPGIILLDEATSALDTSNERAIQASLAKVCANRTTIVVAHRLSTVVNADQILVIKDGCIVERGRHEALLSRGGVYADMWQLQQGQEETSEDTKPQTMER

System in the first assay: not listed separately
Briefly: inhibitors of fungal efflux pumps CDR1, CDR2, MDR1, pilot screen, validation compound set, multiplex, phenotypic (AID 588506;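 active = efflux inhibition above 0.42, the validation set average plus 4 SD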;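 note: Nile Red retained in cells so higher fluorescence means more efflux inhibition; 0 = negative control wells and 1 = enniatin B 25 µM full block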). Particulars: S. cerevisiae pump-expressing triplex, Nile Red efflux flow cytometry; at 10 µM; active compounds read high; the pumps come from Candida albicans. Background: A flow cytometer gives signals particle by particle.
In the case of `COCCCNc1nc2c([nH]1)c(=O)[nH]c(=O)n2C`, the efflux inhibition (fraction of control) is -0.17. With `CC(C)Oc1ccc2c(=O)c(-c3ccccc3)coc2c1`, the efflux inhibition (fraction of control) was -0.53. The same measure, in the same setting: under `O=C(Nc1cccc(Oc2c(F)c(F)c(F)c(F)c2F)c1)N1C[C@@H]2C[C@@H](C1)c1cccc(=O)n1C2` stands -0.35. `CCCCC[C@H](O)/C=C/C1=C(CCCCCCC(=O)O)C(=O)CC1`: the efflux inhibition (fraction of control) was 0.125. As to `CC(=O)OC[C@H]1O[C@@H](Sc2cccc3cccnc23)[C@H](OC(C)=O)[C@@H](OC(C)=O)[C@H]1OC(C)=O`, the efflux inhibition (fraction of control) is 0.04. Regarding `COc1cc(OC)cc(C(C)=O)c1`, the efflux inhibition (fraction of control) is 0. In the case of `Nc1ccc2nc(Cc3ccccc3)[nH]c2c1`, the efflux inhibition (fraction of control) is 0.48 (active).

In the case of `COc1ccc2c(c1)[N+](C)(C)C(C)(C)C=C2C`, the efflux inhibition (fraction of control) was -0.04. In the case of `COc1ccc(CCN(C)Cc2nc(Cc3ccc(OC)c(OC)c3)no2)cc1OC`, the efflux inhibition (fraction of control) is 0. The same measure, in the same setting: under `N=c1c[n+](N2CCOCC2)[n-]o1` stands -0.07; under `CCCc1cc(=O)[nH]c(=S)[nH]1`, 0.44 (active). Take `COC(=O)c1ccccc1NC(=O)c1ccc(COc2ccc3c(c2)CCC3)cc1`: the efflux inhibition (fraction of control) was 0.46 (active). As for `CC1(C)Cc2ccccc2-c2nc(-c3ccccc3)oc(=O)c21`, the efflux inhibition (fraction of control) was 0.08. Take `Cc1cc(=O)oc2c(CN(C)Cc3ccccc3)c(O)ccc12`: the efflux inhibition (fraction of control) is 0.11. As to `CC1=NN(c2ccccc2)C(=O)C1`, the efflux inhibition (fraction of control) was -0.1. Regarding `CCOc1ccc2ccccc2c1C(=O)N[C@@H]1C(=O)N2[C@@H]1SC(C)(C)[C@@H]2C(=O)O`, the efflux inhibition (fraction of control) was 0.14.

As to `O=C1CC2(CCCC2)CC(=O)N1CCCCN1CCN(c2ncccn2)CC1`, the efflux inhibition (fraction of control) is 0.21. With `Cc1ccc(C2=NOC(=O)/C2=C\C=C\c2ccccc2)cc1`, the efflux inhibition (fraction of control) was -0.17.

As to `COc1ccc2c3c([nH]c2c1)C1(NCC3)C(=O)Nc2ccccc21` (stereo not given), the efflux inhibition (fraction of control) is 0.05. For the molecule `CC1(C)S[C@@H]2[C@H](NC(=O)Cc3ccccc3)C(=O)N2[C@H]1C(=O)O`, the efflux inhibition (fraction of control) is 0.08.

For `COc1cc2cc(C(=O)O)[nH]c2c(OC)c1OC`, the efflux inhibition (fraction of control) is -0.32.

Regarding `Clc1cc(-c2ccc(/C=N/n3cnnc3)o2)ccc1Br`, the efflux inhibition (fraction of control) was -0.36.

A further assay concerns the target ATP-binding cassette sub-family B member 6 (Homo sapiens) (UniProt Q9NP58). Briefly: ABCB6 transporter inhibitors, pilot screen, K562-ABCB6 cells, flow cytometry, validation set (AID 588550).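 Note: 0% = DMSO wells and 100% = benzethonium chloride 70 µM positive control.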 Particulars: K562-ABCB6 porphyrin accumulation, 1 h, at 10 µM, active compounds read high.
With `S=C(NCCOCCOCCNC(=S)Nc1ccccc1)Nc1ccccc1`, the inhibition was 4%.

With `Cc1ccc(CN2CCN(Cc3cn[nH]c3C3CCCCC3)CC2CCO)cc1` (stereo not given), the inhibition is 8%.

With `OCCC1CN(Cc2ccccc2-c2ccco2)CCN1C1CCCC1` (stereo not given), the inhibition was 1%. As for `COc1ccc2oc(-c3ccco3)cc(=O)c2c1`, the inhibition was 8%.

As to `Nc1nc2c(nc(SCc3ccccc3Br)n2C2OC(CO)C(O)C2O)c(=O)[nH]1` (stereo not given), the inhibition was 1%. For the molecule `O=C(CCC(=O)NCCO)NCCO`, the inhibition is 2%. On to `Cc1cc(=O)[nH]c(=S)[nH]1`, for which the inhibition is 12%.

Regarding `CN(C)C(=O)Oc1cccc([N+](C)(C)C)c1`, the inhibition was 2% and 4%. Consider `COc1cc(/C=C/C(=O)O)cc(S(=O)(=O)NCCCO)c1OC`, for which the inhibition is 5%. In the case of `COC(=O)c1sccc1NC(=O)Nc1ccccc1F`, the inhibition is 23%. For `CC1(C)C(=O)OC(/C=C\c2ccccc2)C(C)(C)C1=O` (stereo not given), the inhibition is 3%. With `O=C(/C=C/c1ccc(F)cc1)NC(=S)N1CCCCC1c1cccnc1` (stereo not given), the inhibition was -5%. For the molecule `COc1cc2c(cc1OC)C1(CCCC1)CNC2c1cccc([N+](=O)[O-])c1` (stereo not given), the inhibition is 4%. In the case of `O=C(NCCO)c1ccc(Cl)c(Cl)c1`, the inhibition is 9%. As for `N#C/C(=C\c1ccc(O)c(O)c1)C(=O)NCCCc1ccccc1`, the inhibition was -1%. The same measure, in the same setting: under `CSCC[C@H](NC(=O)OC(C)(C)C)C(=O)N1CCC(C(=O)N[C@@H](C)C(=O)O)CC1` stands 8%; under `Cc1cc(-c2nn(-c3ccccc3F)cc2CN2CCCC(O)C2)c(C)s1` (stereo not given), 0%. `COCCCNc1nc2c([nH]1)c(=O)[nH]c(=O)n2C`: the inhibition was 6%. Still for that read-out and setting: as for `CC(C)Oc1ccc2c(=O)c(-c3ccccc3)coc2c1`, the figure is 13%; as for `O=C(Nc1cccc(Oc2c(F)c(F)c(F)c(F)c2F)c1)N1C[C@@H]2C[C@@H](C1)c1cccc(=O)n1C2`, -6%; as for `CCCCC[C@H](O)/C=C/C1=C(CCCCCCC(=O)O)C(=O)CC1`, 3%. The same measure, in the same setting: under `CC(=O)OC[C@H]1O[C@@H](Sc2cccc3cccnc23)[C@H](OC(C)=O)[C@@H](OC(C)=O)[C@H]1OC(C)=O` stands -2%. `COc1cc(OC)cc(C(C)=O)c1`: the inhibition is 5%.

These data come from PubChem BioAssay.
